Screening data from PubChem.
D2 PAM-1 – positive allosteric modulators of human D2 dopamine receptor | P14416 | HEK293 T-REx D2, calcium flux, EC20 dopamine potentiation | potentiation, % at 10 µM | actives 0.34% (n = 340,000) | AID 485347;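 active means potentiation over 3 SD above the plate norm, cut at about 30% in these data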
Target sequence (P14416 whole entry, looked up): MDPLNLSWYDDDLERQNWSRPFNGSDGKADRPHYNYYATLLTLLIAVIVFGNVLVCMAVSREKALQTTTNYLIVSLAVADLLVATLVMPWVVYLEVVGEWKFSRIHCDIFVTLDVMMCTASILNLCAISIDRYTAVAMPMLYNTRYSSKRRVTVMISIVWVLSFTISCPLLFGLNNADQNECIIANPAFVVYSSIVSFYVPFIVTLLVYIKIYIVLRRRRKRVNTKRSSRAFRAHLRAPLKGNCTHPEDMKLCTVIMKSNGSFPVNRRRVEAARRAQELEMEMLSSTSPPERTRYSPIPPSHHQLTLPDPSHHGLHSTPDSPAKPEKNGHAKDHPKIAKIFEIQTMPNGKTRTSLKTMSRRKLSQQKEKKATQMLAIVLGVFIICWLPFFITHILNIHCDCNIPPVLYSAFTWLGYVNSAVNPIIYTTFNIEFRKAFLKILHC
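Tetracycline-induced HEK293 T-REx cells force-coupled to calcium signalling expressed D2; compounds were pin-added after a 10 s baseline, read kinetically 180 s, then an EC20 dopamine challenge followed with a further 180 s calcium read.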
D2 antag – antagonists of human D2 dopamine receptor. actives 2% (n = 340,000). inhibition, % at 10 µM. P14416. HEK293 TREx D2 cells, calcium flux, dopamine EC80. AID 485344; in the data active means inhibition above about 30%; inactive means below that, where a call was filed
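Tetracycline-induced HEK293 TREx cells expressing D2 receptor forced-coupled to calcium signalling, loaded with no-wash calcium dye. Compounds added and calcium flux read 180 s, then dopamine added at EC80 and read a further 180 s.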
D2 ag-1 – human D2 receptor agonism in beta-arrestin assay; DiscoveRx PathHunter D2 beta-arrestin, luminescence, 90 min; 100% = 57 uM dopamine signal; activation, % (no concentration beside the values); actives 0.084% (n = 360,000); AID 624465; in the data active means activation above about 40%
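Agonist mode: compounds alone added to overnight-plated D2 PathHunter cells for 90 min at 37 C, with 57 uM final dopamine (EC100) defining full response. Beta-arrestin recruitment detected by chemiluminescent reagent, read after 1 h at ambient temperature.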
D2 ag-2 – agonists of human D2 dopamine receptor | P14416 | HEK293 T-REx D2 cells, calcium flux agonist mode | activation, % at 2 µM | actives 0.53% (n = 340,000);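 active means activation over 3 SD above normal in the single-dose calcium agonist read, cut at about 30% in these data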
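Agonism scored from kinetic calcium signal (1 read/sec, 180 s) following compound pin transfer, after a 10 s baseline. Cells: HEK293 Trex line expressing inducible D2 receptor coupled to calcium, dye-loaded after overnight culture at 30 C.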
D2 PAM-2 – positive allosteric modulators of human D2 dopamine receptor; AID 624464; P14416; actives 0.23% (n = 360,000); DiscoveRx D2 beta-arrestin cells, luminescence, 90 min; 100% = 57 uM dopamine signal; potentiation, % (test concentration not listed); in the data active means potentiation above about 50%
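PathHunter D2 cells, attached overnight at 37 deg C, received compound in DMSO plus dopamine at EC20 (50 nM final) for 90 min at 37 deg C. Beta-arrestin recruitment was read as luminescence after 1 h with detection reagent at ambient temperature.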
A number is an active result; i = inactive; ? = inconclusive; nt = no result shown. Hits are enriched below; roughly 2.4% of the tested compounds scored in any of these assays.

SMILES	D2 PAM-1	D2 antag	D2 ag-1	D2 ag-2	D2 PAM-2
CCCn1c(CCC(=O)Nc2cc(Cl)c(OC)cc2OC)nc2cccnc21	i	nt	nt	i	nt
O=C(CCN1C(=O)CSc2ccccc21)Nc1ccc(C(F)(F)F)cc1	i	88	i	i	i
COCc1cc(C)nc2sc3c(c12)NC(c1ccc(O)cc1)N(c1ccc(OC)cc1)C3=O (configuration not stated)	i	nt	nt	i	nt
COc1ccc(CCn2c(O)c(C3=c4ccccc4=NC3=O)sc2=S)cc1OC	i	i	i	i	i
O=[N+]([O-])c1cccc(-c2ccc(CN3CCCCC3)o2)c1	i	81	i	i	i
COC(=O)c1c(Oc2ccc(Br)cc2)nnc(-c2ccccc2)c1-c1ccccc1	i	nt	nt	i	nt
CCOc1ccc(OCC)c(NC(=O)Nc2ccc3c(c2)N(C)C(=O)CS3)c1	i	64	i	i	i
COc1ccc(-c2nc(C)c(CCNC(=O)C(=O)Nc3ccccc3OC)s2)cc1	i	nt	nt	i	nt
O=C(c1ccc(Br)c([N+](=O)[O-])c1)N1CCN(Cc2ccccc2)CC1	i	i	i	i	i
CCCn1c2ccccc2c2nnc(SCC(=O)OC)nc21	i	i	i	i	i
COc1ccc(C(=O)Nc2nc(-c3nnn(-c4ccc(F)cc4F)c3C)ns2)cc1	i	nt	nt	i	nt
CCc1ccc2[nH]c(=O)c(CN(Cc3ccc(F)cc3)C(c3nnnn3CCN3CCOCC3)C(C)C)cc2c1 (configuration not stated)	31.3	i	i	i	i
O=C(c1ccc2c(c1)[nH]c(=S)n1c3ccccc3nc21)N1CCN(c2ncccn2)CC1	i	i	i	i	i
COCc1ccc(CN2CCC(C(=O)Nc3cccc(-c4cccc(Cl)c4)c3)CC2)o1	i	34	i	i	i
O=C(Nc1cccc(-c2cscn2)c1)C1CCN(Cc2ccc(CO)o2)CC1	i	i	i	i	i
COc1ccc(C2CC(=O)c3c(C)nc(N4CCN(C=O)CC4)nc3C2)c(OC)c1 (configuration not stated)	nt	nt	nt	i	nt
COc1ccc(-n2cc(C(=O)NCCc3cc(OC)ccc3OC)c3ccccc3c2=O)cc1	i	nt	nt	i	nt
CCC(Sc1nc2c(sc3ccccc32)c(=O)n1CCc1ccc(OC)c(OC)c1)C(=O)N(CC)CC (configuration not stated)	i	nt	nt	i	nt
COc1ccc2c(C(=O)CN3CCN(c4ccccc4)CC3)c[nH]c2c1	i	41.1	i	56.5	i
CC(=O)c1c(OCC(=O)O)ccc2c(C)cc(=O)oc12	i	47	i	i	i
N/C(=N\OC(=O)c1ccc(Cl)cc1Cl)c1ccccc1	i	i	?	i	?
C=CCSc1nnc2c(n1)OC(c1cccnc1)Nc1ccccc1-2 (configuration not stated)	i	i	i	i	53
CC(C)COC(=O)n1c(SCC(=O)N(C)C)nc2ccccc21	i	31.4	i	i	i
Cc1nn(C)c(C(=O)NNC(=S)NCc2ccco2)c1Cl	34	i	i	i	i
O=C(CSc1nnc(COc2ccc(F)cc2)o1)N1CCCCC1	i	97	i	i	i
SMILES	D2 PAM-1	D2 antag	D2 ag-1	D2 ag-2	D2 PAM-2
CSc1nsc2nc(=O)c(/C=C3\C(C)=Nc4ccc(C)cc43)c(N)n12	nt	i	i	i	i
O=C1NC[C@@H](Cc2cccc3ccccc23)N(CC2(c3ccccc3)CC2)C1=O	32.4	i	i	i	i
Cc1ccc(CC(=O)Nc2ccc(F)c([N+](=O)[O-])c2)cc1C	i	42	i	i	i
COC(=O)c1cccc(-c2ccc(/C=N/N3C(=O)C4C5C=CC(C6CC56)C4C3=O)o2)c1 (configuration not stated)	i	31.9	i	i	i
COc1ccc(-[n+]2c(C)cc(/C=C3\Sc4ccccc4N3C)cc2C)cc1	i	47.7	i	54.9	i
CCc1ccc(NC(=O)C(NS(=O)(=O)c2cccs2)C(C)C)cc1 (configuration not stated)	i	nt	nt	i	nt
CCCCN(C)CCNC(=O)c1nn(-c2ccc(OC)cc2)c(=O)c2c1c1ccccc1n2C	i	34	i	i	i
COc1ccccc1NC(=O)c1oc2ccccc2c1NC(=O)Cc1ccccc1	i	nt	nt	i	nt
COc1ccc(NC(=O)Nc2cccc(OCc3cc(=O)n4cccc(C)c4n3)c2)c(OC)c1	i	nt	nt	i	nt
O=C(Cc1ccccc1)NN1C(=O)/C(=C/c2ccccc2C(=O)O)SC1=S	i	30.7	i	i	i
CCc1ccccc1Nc1nn2c(=O)c3ccc(C(=O)NC4CCC(C)CC4)cc3nc2s1 (configuration not stated)	i	nt	nt	i	nt
COc1ccccc1NC(=O)CSc1oc(-c2ccccc2)nc1S(=O)(=O)c1ccccc1	i	nt	nt	i	nt
COc1ccc(CNc2nc(NCc3ccc(OC)cc3)n(C(=O)c3ccncc3)n2)cc1	i	i	i	i	i
Cc1ccc(C(C)C)c(OCC(=O)Nc2ccc(-c3nc4ncccc4o3)cc2C)c1	i	nt	nt	i	nt
Cc1cc(NC(=O)CS(=O)(=O)c2ccc(F)cc2)no1	i	i	i	i	i
CCOc1ccc(NC(=S)NC(=O)Cc2ccccc2)cc1	i	i	i	i	i
CCc1cc(C(=O)Nc2c(C)nn(Cc3ccc(C)cc3)c2C)no1	i	nt	nt	i	nt
O=C(Nc1ccccn1)c1ccc2c(c1)S(=O)(=O)c1ccccc1C2=O	i	i	i	i	i
[O-][N+]1=c2ccc(Nc3ccccc3)cc2=NC12CCCCC2	i	32.5	i	i	i
Cc1ccc(S(=O)(=O)CC(=O)c2ccc(C)c([N+](=O)[O-])c2)cc1	i	78.8	i	i	i
O=C(O)c1cccc(NC2=C(Cl)C(=O)c3ccccc3C2=O)c1	i	nt	41.5	nt	i
Cc1ccc(NC(=O)CC2SC(=O)NC2=O)cc1 (configuration not stated)	i	i	i	i	i
Cc1cc(Br)ccc1NS(=O)(=O)c1c(C)[nH]c(=O)[nH]c1=O	i	i	i	i	i
Cc1cc(NC(=O)CN2C(=O)N(C)C3(CCCCC3)C2=O)ccc1Br	i	33	i	i	i
COc1ccc(C(C(=O)NC(C)(C)C)N(CCc2ccc(OC)c(OC)c2)C(=O)CCC(=O)Nc2cc(C)on2)cc1 (configuration not stated)	nt	34.5	i	i	i
Cc1ccc(C2CC(c3ccc(Br)cc3)=NN2C(=O)CSC2=NN3CCCC(=O)N=C3S2)cc1 (configuration not stated)	33.0	i	i	i	i
COc1cc(NS(=O)(=O)c2ccc(NC(=O)/C(=C\c3ccccc3OC)NC(=O)c3ccccc3)cc2)nc(OC)n1	i	32.0	i	i	i
Cc1cccc[n+]1CC(=O)Nc1ccc([N+](=O)[O-])cc1	i	i	i	i	i
